CYP2C19 inhib: human CYP2C19 inhibition; CYP2C19 Supersomes, luciferin-H EGE luminescence, 30 min; inhibition, % at 5 µM; 96,000 compounds, 21% hits; AID 778;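 active = CYP2C19 inhibition above a set limit at 5 µM in the primary screen, cut at about 50% in these data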;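 note: plate controls were negative control wells for no effect and 2.5 mM tranylcypromine positive control for full effect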
Target sequence (P33261 whole entry, looked up): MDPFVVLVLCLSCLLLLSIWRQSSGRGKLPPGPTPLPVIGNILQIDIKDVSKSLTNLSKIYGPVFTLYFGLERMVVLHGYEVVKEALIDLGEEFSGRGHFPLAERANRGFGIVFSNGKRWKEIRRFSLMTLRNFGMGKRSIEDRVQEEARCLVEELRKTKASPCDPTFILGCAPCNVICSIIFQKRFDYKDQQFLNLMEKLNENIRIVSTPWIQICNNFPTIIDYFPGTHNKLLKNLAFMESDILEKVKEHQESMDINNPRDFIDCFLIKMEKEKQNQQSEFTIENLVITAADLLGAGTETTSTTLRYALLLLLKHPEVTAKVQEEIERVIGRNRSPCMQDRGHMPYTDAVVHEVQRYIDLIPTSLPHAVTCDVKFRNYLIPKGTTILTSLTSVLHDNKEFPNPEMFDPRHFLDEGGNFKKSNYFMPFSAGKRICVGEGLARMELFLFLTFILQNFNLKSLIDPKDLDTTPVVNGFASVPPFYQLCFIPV
sEH activator: activators of human soluble epoxide hydrolase. purified human sEH enzymatic activity, activator screen. activation, % at 2 µM. 91,000 compounds, 0.04% hits. AID 717; in the data active = activation above about 37%
CYP2C9 act: CYP2C9 (human) activation; AID 1024; P11712; recombinant CYP2C9, luciferin-H conversion, luminescence; active compounds read high; factor 1 = untreated enzyme, 0 = blocked; activation factor at 5 µM; 96,000 compounds, 1.4% hits;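 active = activation factor of 2 or more for CYP2C9 at a 5 µM dose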;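 note: 0 = sulfaphenazole-blocked wells and 1 = vehicle-only wells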
CYP2C19 act: increases human CYP2C19 enzyme activity; P33261; recombinant CYP2C19, luciferin-H EGE luminescence; active compounds read high; 0 = fully inhibited enzyme, 1 = untreated enzyme; activation factor at 5 µM; 96,000 tested, under 10 active;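 active = activation factor of at least 2 at 5 µM in the primary screen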;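 note: 0 = wells with 2.5 mM tranylcypromine and 1 = vehicle-only wells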
sEH inhibitor: inhibitors of human soluble epoxide hydrolase; P34913; recombinant human sEH enzymatic activity assay; inhibition, % at 2 µM; 91,000 compounds, 0.34% hits; AID 707; in the data active = inhibition above about 80%
CYP2C9 inhib: human CYP2C9 inhibition. inhibition, % at 5 µM. 96,000 compounds, 20% hits. CYP2C9 Supersomes, luciferin-H conversion, luminescence;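 active = blocking of liver enzyme CYP2C9 beyond about 50% at 5 µM, limit read from the data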
Active calls of the source: *; / = no result shown. A selection: hits, their analogues and other compounds. The true share with any hit is near 27%.

SMILES	CYP2C19 inhib	sEH activator	CYP2C9 act	CYP2C19 act	sEH inhibitor	CYP2C9 inhib
CCOC(=O)C(O)(c1ccc(N(CC)S(=O)(=O)c2ccc(C)cc2)cc1)C(F)(F)F (stereo unspecified)	44	9	0.3	0.6	-9	69*
CC(O)(CS(=O)(=O)c1cccc(C(F)(F)F)c1)C(=O)Nc1cccc(C(F)(F)F)c1 (stereo unspecified)	51*	6	1.9	0.5	-4	-90
O=C1NCN(c2ccccc2)C12CCNCC2	89*	14	1.1	0.1	-14	-6
Cc1ccc2nc3c(cc2c1)CC1(C(=O)N(C)C(=O)N(C)C1=O)C1CCCCN31 (stereo unspecified)	64*	5	0.5	0.4	-7	50*
CCCCn1c(O)c(C(C)=NCCc2ccccc2)c(=O)[nH]c1=O	38	1	0.3	0.6	-1	69*
C(=NC12CN3CN(CN(C3)C1)C2)c1cccnc1	/	-17	/	/	16	/
C[N+]12CCC(CC1)C(C#N)(N1CCOCC1)C2 (stereo unspecified)	2	-12	1	1	14	2
COc1ccc2c(c1)CC1(CN2C)C(=O)NC(=O)N(c2ccc(C)cc2)C1=O (stereo unspecified)	14	6	0.4	0.9	-6	62*
CC(=O)c1cccc(NC2=NCC(C)S2)c1 (stereo unspecified)	36	5	0.9	0.6	-8	9
O=C(C1c2ccccc2C(=O)N2CCc3ccccc3C12)N1CCC2(CC1)OCCO2 (stereo unspecified)	3	-5	0.9	1	3	5
CCCCn1c(O)c(C(CC)=NCc2cccnc2)c(=O)[nH]c1=O	91*	-3	0.4	0.1	2	60*
O=C(C1CCCN(c2nnc(-n3cccc3)s2)C1)N1CCC2(CC1)OCCO2 (stereo unspecified)	41	5	0.8	0.6	0	22
CC(N=Cc1c(O)[nH]c(=O)[nH]c1=O)c1ccccc1 (stereo unspecified)	11	-1	0.8	0.9	0	18
COc1ccccc1N1CCN(Cc2c(F)cccc2Cl)CC1	97*	-14	0.3	0	15	68*
O=C(NC(Oc1ccccc1)C(Cl)(Cl)Cl)c1ccccc1 (stereo unspecified)	15	-2	0.9	0.8	0	9
CCOC(=O)/C(CCCN(CC)CC)=N\O	-4	/	1	1	/	-1
Cc1ccc(-c2nc3ccccc3c(=O)n2-n2cccc2)cc1	-8	-2	1	1.1	2	5
CCCCn1c(O)c(C(C)=Nc2ccc(C(=O)O)cc2)c(=O)[nH]c1=O	1	-14	1	1	13	-1

Screening data: PubChem, several laboratories
